The whole screen tested about 5,500 compounds, of which about 2,000 (36%) were called active. Roughly 18% stayed inconclusive and do not appear here. Cut-off read from the data, not from the text of the source: active = normalized growth mostly below about 0.91 (no sharp cut-off); inconclusive = no clear call, values can overlap the other calls; inactive = mostly above about 0.92. This is one part of the list.
Test: chemical genetic growth profiling, strain panel (AID 1159580);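 note: tested at 20 µM; growth read once vehicle control cultures reached saturation at 30 °C; 1 = growth at the plate median or of vehicle wells; lower values mean less growth of the strain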
Settings: S. cerevisiae deletion strains, growth OD

Measured: normalized growth

C/C(=N/NC(N)=S)c1ccccn1
inactive: locus YAR019C, strain CDC15, stronger effect = lower value 0.962 | locus YBL105C, strain PKC1, stronger effect = lower value 0.98 | locus YBR135W, strain CKS1, stronger effect = lower value 0.971 | locus YBR136W, strain MEC1, stronger effect = lower value 0.962 | locus YBR160W, strain CDC28, stronger effect = lower value 0.985 | locus YDL017W, strain CDC7, stronger effect = lower value 0.987 | locus YDL028C, strain MPS1, stronger effect = lower value 0.97 | locus YDL101C, strain DUN1, stronger effect = lower value 0.982 | locus YDL108W, strain KIN28, stronger effect = lower value 0.97 | locus YDL132W, strain cdc53, stronger effect = lower value 0.949 | locus YDL214C, strain PRR2, stronger effect = lower value 0.932 | locus YDR052C, strain DBF4, stronger effect = lower value 0.963 | locus YDR054C, strain cdc34, stronger effect = lower value 0.944 | locus YDR226W, strain ADK1, stronger effect = lower value 0.971 | locus YDR477W, strain SNF1, stronger effect = lower value 0.878 | locus YER123W, strain YCK3, stronger effect = lower value 0.874 | locus YER133W, strain GLC7, stronger effect = lower value 0.889 | locus YFL009W, strain cdc4, stronger effect = lower value 0.939 | locus YFL029C, strain CAK1, stronger effect = lower value 0.945 | locus YFR003C, strain YPI1, stronger effect = lower value 0.985 | locus YFR019W, strain FAB1, stronger effect = lower value 0.908 | locus YFR028C, strain CDC14, stronger effect = lower value 0.962 | locus YGR040W, strain KSS1, stronger effect = lower value 0.875 | locus YGR052W, strain FMP48, stronger effect = lower value 0.951 | locus YGR092W, strain DBF2, stronger effect = lower value 0.833 | locus YHR030C, strain SLT2, stronger effect = lower value 0.861 | locus YHR079C, strain IRE1, stronger effect = lower value 0.779 | locus YHR082C, strain KSP1, stronger effect = lower value 0.932 | locus YHR205W, strain SCH9, stronger effect = lower value 0.957 | locus YIL147C, strain SLN1, stronger effect = lower value 0.958 | locus YJL095W, strain BCK1, stronger effect = lower value 0.871 | locus YJL128C, strain PBS2, stronger effect = lower value 0.975 | locus YJL157C, strain FAR1, stronger effect = lower value 0.88 | locus YJR016C, strain ILV3, stronger effect = lower value 0.967 | locus YJR066W, strain TOR1 (second series), stronger effect = lower value 0.874 | locus YJR066W, strain TOR1, stronger effect = lower value 0.881 | locus YKL048C, strain ELM1, stronger effect = lower value 0.941 | locus YKL067W, strain YNK1, stronger effect = lower value 0.951 | locus YKL101W, strain HSL1, stronger effect = lower value 0.91 | locus YKL193C, strain SDS22, stronger effect = lower value 0.971 | locus YKL203C, strain TOR2, stronger effect = lower value 0.9 | locus YLR113W, strain HOG1, stronger effect = lower value 0.93 | locus YLR133W, strain CKI1, stronger effect = lower value 0.911 | locus YLR403W, strain SFP1, stronger effect = lower value 0.843 | locus YML070W, strain DAK1, stronger effect = lower value 0.918 | locus YMR001C, strain CDC5, stronger effect = lower value 0.967 | locus YMR205C, strain PFK2 (second series), stronger effect = lower value 0.945 | locus YMR277W, strain FCP1, stronger effect = lower value 0.978 | locus YNL006W, strain LST8, stronger effect = lower value 0.988 | locus YNL020C, strain ARK1, stronger effect = lower value 0.917 | locus YNL161W, strain CBK1, stronger effect = lower value 0.978 | locus YNL183C, strain NPR1, stronger effect = lower value 0.895 | locus YNL207W, strain RIO2, stronger effect = lower value 0.936 | locus YNL222W, strain SSU72, stronger effect = lower value 0.977 | locus YNL307C, strain MCK1 (second series), stronger effect = lower value 0.862 | locus YOL078W, strain AVO1, stronger effect = lower value 0.964 | locus YOL136C, strain PFK27, stronger effect = lower value 0.957 | locus YOR061W, strain CKA2, stronger effect = lower value 0.891 | locus YOR119C, strain RIO1, stronger effect = lower value 0.906 | locus YOR231W, strain MKK1, stronger effect = lower value 0.875 | locus YOR329C, strain SCD5, stronger effect = lower value 0.968 | locus YPL031C, strain PHO85, stronger effect = lower value 0.863 | locus YPL153C, strain RAD53, stronger effect = lower value 0.828 | locus YPL204W, strain HRR25, stronger effect = lower value 0.85 | locus YPL209C, strain IPL1, stronger effect = lower value 0.98 | locus YPL256C, strain CLN2, stronger effect = lower value 0.951 | locus YPR025C, strain CCL1, stronger effect = lower value 0.975 | locus YPR106W, strain ISR1, stronger effect = lower value 0.984 | locus YPR111W, strain DBF20, stronger effect = lower value 0.983 | strain NNK1, stronger effect = lower value 0.993 | strain TSCII, stronger effect = lower value 0.975

— PubChem BioAssay AID1159580 (chemical genetic matrix, 2015)
